Shiga toxin inh: A qHTS for Small Molecule Inhibitors of Shiga Toxin; Vero cells, Shiga toxin protein synthesis inhibition reporter; AID 2315, 2010; hit rate 9.2% among 290,000; inhibition, % at 38.7 µM; in the data active = inhibition mostly above about 28%, no sharp cut-off; inactive = mostly below about 43%
SARS PLP yeast: qHTS of Yeast-based Assay for SARS-CoV PLP; S. cerevisiae expressing SARS-CoV PLpro, growth rescue; Potency, µM (titrated, usually from 32.9 µM), most hits filed as activators; hit rate 0.19% among 330,000; note: nearly all actives have a fitted effect of over 55% in size
CHX counter: Cycloheximide Counterscreen for Small Molecule Inhibitors of Shiga Toxin. cell reporter, cycloheximide protein synthesis inhibition counterscreen. hit rate 12% among 300,000. max response, %; in the data active = max response mostly above about 13%, no sharp cut-off; inactive = mostly below about 14%; note: read at 38.3 µM for the half of the compounds with a filed dose
NS1 inh: qHTS Assay for Inhibitors of Influenza NS1 Protein Function; Potency, µM (series often up to 46.1 µM); hit rate 0.4% among 270,000; AID 2326, 2010; note: actives are rising curves; nearly all actives have a fitted effect of over 50% in size
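A cell-based growth assay was used: compounds that relieve NS1-induced slow growth of budding yeast raise OD600. Assay medium was yeast nitrogen base with ammonium sulphate and -URA supplement, pH 6.0, with 2% galactose.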
Of the large screens only hits and unclear results are named; the others gave an inactive call. Only some compounds are listed: those with a hit (about 12% of all), similar ones and a draw of the others. Unless noted, calls come from the whole dose curve.

COc1ccc(CN(C)CC(=O)N2CCc3ccccc3C2)cc1	none
C=CCn1c(=O)c(C(C)=O)cn(N(C)c2ncc(C(F)(F)F)cc2Cl)c1=O	none (no result: NS1 inh)
CSc1nnc2c3c4c(sc3c(=O)n(-c3ccccc3)n12)CC(C)(C)OC4	none
Oc1cccc(/C=N/N=C/c2cccc(O)c2O)c1O	CHX counter 30.2
N#C/C(=C\c1ccc(O)cc1)c1nc2ccccc2o1	Shiga toxin inh 117, CHX counter 37
CCN(CC)S(=O)(=O)c1cccc(NC2=NCC(C)S2)c1 (stereo not drawn)	none (no result: NS1 inh)
COc1cccc(CNC(=O)CCC(=O)n2ncc3cc(C)ccc32)c1OC	none
CCC(C)[C@H](NC(=O)[C@@H]1Cc2ccccc2CN1)C(=O)Nc1ccc2c(c1)OCO2 (stereo partly drawn)	Shiga toxin inh 38, CHX counter 30
O=C(O)C(C(=O)O)P(=S)(S)c1ccccc1 (stereo not drawn)	none (no result: Shiga toxin inh, SARS PLP yeast, CHX counter)
O=C(O)CCCCCN1C(=O)C(O)=C(C(=O)/C=C/c2ccccc2)C1c1ccc2c(c1)OCO2 (stereo not drawn)	none
O=C(NCCc1ccccc1)c1ccncc1	Shiga toxin inh 94.7, SARS PLP yeast inconclusive, CHX counter 32.2
Cc1cnc(NC(=O)c2ccc3c(c2)OCCO3)s1	none (no result: Shiga toxin inh, CHX counter, NS1 inh)
Cc1cc(NC(=O)Nc2cccc([N+](=O)[O-])c2)no1	none (no result: NS1 inh)
O=c1c(C=NCc2ccccc2)c(NCc2ccccc2)nc2ccccn12	Shiga toxin inh 80
CCOC(=O)C1=CC[C@H]2c3c(c4ccccc4n3C)C(=O)C1N2C(=O)OC(C)(C)C	none (no result: Shiga toxin inh, CHX counter, NS1 inh)
O=C(Nc1ccc2c(c1)OCO2)c1cncc(Br)c1	Shiga toxin inh 66, CHX counter 32
CC(=O)Nc1c(C)nn(-c2ccc(C)c(C)c2)c1C	none
CC1=C(c2ccc(C)cc2)[N+](=O)C(C)(C)N1[O-]	Shiga toxin inh 78, CHX counter 19
Cc1c(CC(=O)O)c(=O)oc2cc(OCc3ccc(Br)cc3)ccc12	CHX counter 16
CC(/C=N/Nc1nc(C)cc(=O)[nH]1)=C\c1ccccc1	Shiga toxin inh 59.8, CHX counter 41.6 (no result: NS1 inh)
CCOc1ccc2c(c1)nc(C)n2C	none
CC(Oc1ccc(C(=O)NCCc2ccccc2)cc1)C(=O)O (stereo not drawn)	none
CCOc1cc(Br)c(C(=O)O)cc1OC	none
CC(C(=O)N1CCN(C(=O)c2ccco2)CC1)n1sc2ccccc2c1=O (stereo not drawn)	none
N/C(=N\OC(=O)COc1ccc(Cl)cc1Cl)c1ccccn1	Shiga toxin inh 48, CHX counter 35
O=C(CSc1ncccn1)NCc1ccccc1Cl	Shiga toxin inh 68, CHX counter 50
COc1ccc(-n2nc(C(=O)NCC(=O)N3CCC4(CC3)OCCO4)c3ccccc3c2=O)cc1OC	CHX counter 17
N#C/C=C/N1CCC(Cc2ccccc2)CC1	none
CCOC(=O)Cc1csc(NC(=O)CN2CCCCC2)n1	none
Clc1ccccc1Cn1c(/C=C/c2ccco2)nc2ccccc21	Shiga toxin inh 132, CHX counter 90
O=C(c1ccco1)N1CCN(S(=O)(=O)Cc2ccc(Cl)cc2)CC1	none
Cc1ccc(C(=O)c2ccc(N3CCOCC3)c(F)c2)cc1	Shiga toxin inh 66, CHX counter 62
O=C(NC1CC1)c1ccc(N2CCCCC2)c([N+](=O)[O-])c1	Shiga toxin inh 78.8, CHX counter 16.5
CC(=O)Nc1ccc(-c2ccc(NC(C)=O)cc2)cc1	Shiga toxin inh 60, CHX counter 33 (no result: NS1 inh)
COc1ccc(Nc2nc(N3CCN(S(=O)(=O)N(C)C)CC3)nc3ccccc23)cc1	none
Cn1cnc2c(NCc3ccco3)ncnc21	none
Cc1ccc(C(=O)Nc2sc3c(c2C(=O)O)CCCC3)o1	Shiga toxin inh 68, CHX counter 52
CC(C)(C)C(=O)NC(=S)Nc1ccccc1C(=O)Nc1ccccc1	none
CC(Cc1n[nH]c(=S)n1N)c1ccccc1 (stereo not drawn)	NS1 inh inconclusive
Cc1c(NC(=O)c2cccs2)c(=O)n(-c2ccccc2)n1C	none
CC(C)(O)C#Cc1ccc(CN2CCCC(CO)(Cc3cccc(Cl)c3)C2)cc1 (stereo not drawn)	none
Cc1cc(C(=O)COC(=O)c2ccc3c(c2)NC(=O)CS3)c(C)n1CC1CCCO1 (stereo not drawn)	Shiga toxin inh 56, CHX counter 38
O=C(c1cc(S(=O)(=O)N2CCOCC2)ccc1F)N1CCCc2ccccc21	CHX counter 22
CCCCNC(=O)c1nnn(-c2ccccc2)c1N	Shiga toxin inh 49, CHX counter 27
Cc1ccc(N2C(=O)c3ccccc3NC2c2ccccc2O)cc1 (stereo not drawn)	Shiga toxin inh 79, CHX counter 36
O=C(CSc1ncn(-c2ccccc2)n1)Nc1ccc2c(c1)OCCO2	none
COCCCNC(=O)CSc1nc2c(sc3ccccc32)c(=O)n1CCCC(=O)NCC1CCCO1 (stereo not drawn)	none (no result: NS1 inh)
CCC(C)NC(=O)Cc1c(C)c2cc3c(cc2oc1=O)OC(C)(C)CC3 (stereo not drawn)	Shiga toxin inh 63, CHX counter 40
COc1cccc(OCc2cc(C(=O)N3CCN(C4CCCC4)CC3)no2)c1	none
COc1ccc(/C=C/C(=O)NCc2ccccn2)cc1	Shiga toxin inh 34, CHX counter 17
Cc1ccc(/C=N/NC(=O)c2ccco2)s1	Shiga toxin inh 71, CHX counter 53
O=C(/C=C/Nc1ccc(Oc2ccccc2)cc1)c1ccco1	Shiga toxin inh 70.3, CHX counter 55.7
COc1ccc(P2(=O)Nc3ccccc3N2)cc1	CHX counter 36
COc1ccc(NC(=S)Nc2cccc(C(F)(F)F)c2)c(C)c1	none
CCOc1ccccc1OCCC(=O)Nc1ccc2c(c1)OCO2	none (no result: Shiga toxin inh, CHX counter, NS1 inh)
COc1cc(/C=N/NC(=O)c2ccc3nc[nH]c3c2)cc(OC)c1OC	none
O=C(COc1ccc(Br)cc1)Nc1ccc(CN2CCOCC2)cc1	none
COc1ccc(NC(=O)c2cc(F)c(F)cc2Cl)cc1Cl	Shiga toxin inh 50, CHX counter 46
COc1cc(NS(=O)(=O)c2cc(C(=O)NCCc3ccccn3)ccc2OC)cc(OC)c1	none (no result: Shiga toxin inh, CHX counter, NS1 inh)
COc1ccc(C(=O)Oc2ccc(/C=N/O)cc2)cc1	Shiga toxin inh 83, CHX counter 74
COCCn1c(SCC(=O)Nc2ccccc2F)nnc1-c1ccoc1C	none
CC(C)C(=O)N1CCN(c2ccc(NC(=O)c3cccs3)cc2)CC1	none
O=c1c2ccccc2ncn1-c1ccc([N+](=O)[O-])cc1Cl	none
FC(F)(F)c1cnc(COc2ccc(Cl)cc2Cl)c(Cl)c1	Shiga toxin inh 66, CHX counter 17
O=C(CCl)N=c1sccn1Cc1ccccc1Cl	none
Cc1cc(/C(N)=N/OC(=O)c2ccccc2Cl)no1	Shiga toxin inh 37.9, CHX counter 21.1
Cc1ccccc1-c1nnc(-c2ccc(Br)cc2)o1	CHX counter 21
Cc1cc(/C=C(\C#N)C(=O)NCc2ccco2)c(C)n1-c1cccnc1	Shiga toxin inh 72.5, CHX counter 38.2
O=C(COC(=O)COc1ccccc1[N+](=O)[O-])Nc1cccc(Br)c1	CHX counter 15

Compound activity deposited in PubChem by National Center for Advancing Translational Sciences (NCATS).
